Screen size: about 340,000 compounds; about 390 (0.11%) were called active.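 How the source made its calls: active means inhibition above the mean inhibition of all tested compounds plus 3 SD (cut at about 17% in these data); inactive means the rest.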 Only a selection was taken, and actives are over-represented in it overall.

In this assay the target is Troponin I, cardiac muscle (Homo sapiens) + Troponin T, cardiac muscle (Homo sapiens) + Troponin C, slow skeletal and cardiac muscles (Homo sapiens) (UniProt P19429+P45379+P63316). Briefly: cardiac RTF calcium sensitivity inhibitors, primary screen, biochemical, IANBD-TnC fluorescence, EC70 calcium (AID 493244).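 Further: assay run at fixed EC70 calcium of 1.6 mM.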 As to conditions: IANBD-labeled cardiac RTF, Ca2+ fluorescence; at 7.15 µM; active compounds read high.
A word on the inhibition: it is the change of the read-out against control, counted positive when it falls. In the case of `CCOc1ccc(-n2c(SC(C)C(=O)OC)nc3c(c2=O)SCC3)cc1` (configuration not stated), the inhibition is -6.85% (inactive). Next, `O=C1Nc2c(Br)cc(Br)cc2C1(O)N1CCOCC1` (configuration not stated): -1.44% (inactive); `Cn1cnc([N+](=O)[O-])c1Sc1ccccc1`: 7.04% (inactive); `Cc1oc2cc(Br)c(O)c(Br)c2c1C(=O)c1ccccc1`: -3.49% (inactive). As to `O=S(=O)(Nc1ccc2nc(N3CCOCC3)sc2c1)c1ccccc1`, the inhibition is -15.4% (inactive). Turning to `COc1ccc(C)cc1S(=O)(=O)N(CC(=O)Nc1cccc([N+](=O)[O-])c1)c1ccc(C)cc1`, the inhibition is 0.11% (inactive). In the case of `COc1ccc(C(CNC(=O)c2cc(S(=O)(=O)Nc3cccc(C)c3)ccc2C)N2CCCC2)cc1` (configuration not stated), the inhibition was -1.95% (inactive). The figure for `CCc1[nH]nc(C(=O)N2CCCC(CO)(Cc3ccc(F)cc3F)C2)c1C` (configuration not stated) is -5.33% (inactive); for `Cc1ccc(-n2c(=O)c(C#N)cc3c(=O)n4ccccc4nc32)cc1C` it is -2.12% (inactive). The figure for `CCN(CC)C(=O)[C@H]1CC(CC(=O)NCc2ccco2)C(=O)N2CCc3c([nH]c4ccccc34)[C@]12C` (some centres not stated) is -0.12% (inactive). Consider `CC(=O)c1nn(-c2cccc(C(F)(F)F)c2)c(=O)[nH]c1=O`, for which the inhibition is -1.11% (inactive). The figure for `COc1ccc(CNC(=O)CN2C(=O)c3ccccc3S2(=O)=O)cc1` is -0.78% (inactive); for `Cc1ccc(NC(=O)NC2CCCCC2)cc1S(=O)(=O)N1CCOCC1` it is 21.9% (active).

Regarding `Cc1ccc(CNC(=O)Cc2cn(C)c3ccccc23)cc1`, the inhibition is -0.42% (inactive).

Consider `COc1ccc(Cl)cc1NC(=O)[C@@H]1CCCN1C(=O)c1cccs1`, for which the inhibition is 5.41% (inactive). The figure for `O=C1c2ccccc2C(Nc2ccc3c(c2)OCCO3)N1Cc1ccco1` (configuration not stated) is 0.13% (inactive). For the compound `CC(C)CC(=O)c1c[nH]c(C(=O)NCc2ccccc2)c1`, the inhibition was -10.5% (inactive). The figure for `COC(=O)c1cccc(N(CC(=O)NCC2CCCO2)C(=O)CCC(=O)Nc2cc(C)on2)c1` (configuration not stated) is 17.2% (active).

`O=C(N[C@@H]1C/C=C\C[C@@H](CC(=O)N(CCO)Cc2ccccc2)C(=O)N[C@H](Cc2ccccc2)COC1=O)OCC1c2ccccc2-c2ccccc21`: the inhibition was -7.62% (inactive). Next, `C[C@]12c3[nH]c4ccc(Cl)cc4c3CCN1C(=O)[C@@H](CC(=O)NCCCn1ccnc1)C[C@@H]2C(=O)N1CCOCC1`: -5.19% (inactive).

As to `Cc1cc(C)nc(Nc2n[nH]c(-c3ccccc3N)n2)n1`, the inhibition is 2.72% (inactive). The figure for `O=c1oc2ccc(C#CC3(O)CCCCC3)cc2cc1-n1cc(-c2ccsc2)nn1` is 3.02% (inactive). The figure for `COc1ccc(S(=O)(=O)NC(C)c2ccccc2)cc1C(=O)N1CCCCC1` (configuration not stated) is -3.2% (inactive); for `CCc1ccc(N2CC(C(=O)Nc3ccc(S(=O)(=O)Nc4nccs4)cc3)CC2=O)cc1` (configuration not stated) it is 10.1% (inactive). `COc1ccc(CSc2nnnn2-c2ccc(O)cc2)cc1F`: the inhibition is -11.7% (inactive). As for `COc1ccc(C(C#N)(CC(=O)O)c2cnccn2)cc1OC` (configuration not stated), the inhibition was 2.97% (inactive). `CCCCCCCCNS(=O)(=O)CCNC1CCCCC1`: the inhibition was -2.61% (inactive).

As for `Cc1cc(C)cc(N(CC(=O)NC2CCCC2)C(=O)CCC(=O)Nc2cc(C)on2)c1`, the inhibition is -4.35% (inactive). As for `C=CCNC(=O)COC(=O)c1ccccc1C(=O)N(C)C1CCCCC1`, the inhibition is 18.3% (active). Next, `O=C(O)c1ccccc1N=N/C(=N/Nc1cc(S(=O)(=O)O)ccc1O)c1ccccc1`: 5.68% (inactive); `Cc1cc(S(=O)(=O)NC2CCCC2)ccc1-n1cnnn1`: -17.6% (inactive). Next, `O=c1ccc2c(-c3ccccc3S(=O)(=O)O)c3ccc(O)c(O)c3oc-2c1O`: 141% (active); `Cc1ccc(C(=O)OCC(=O)NCc2cc(C)c(O)c(C)c2)cc1S(=O)(=O)N1CCCCC1`: 0.34% (inactive); `CCCCC(NC(=O)c1cccc(Br)c1)C(=O)O` (configuration not stated): -10.9% (inactive). Regarding `CCOC(=O)C(C)Oc1cccc2c(=O)n(CC(=O)NCCc3ccc(OC)c(OC)c3)ccc12` (configuration not stated), the inhibition was -4.75% (inactive). As for `Cc1nc2ccc(NC(=O)c3cccc(S(=O)(=O)N4CCOCC4)c3)cc2s1`, the inhibition was 7.38% (inactive). In the case of `CSc1ncnc2c1ncn2CC(=O)C1CCC2C3CCC4=CC(=O)CCC4(C)C3CCC12C` (configuration not stated), the inhibition is -3.91% (inactive).

With `Cc1ccc(CSc2ccc(S(=O)(=O)N3CCCCC3)cn2)cc1`, the inhibition is -3.54% (inactive). Next, `CCOC(=O)c1nnn2c1nc(N1CCN(c3ccccc3)CC1)c1ccccc12`: -5.69% (inactive); `COc1ccccc1C(=O)N1CCNC(=O)C1CC(=O)Nc1ccc(Cl)cc1` (configuration not stated): 1.41% (inactive). Regarding `CC1CCCCC1NC(=O)COC(=O)Cc1ccc(Br)cc1` (configuration not stated), the inhibition is -1.84% (inactive).

With `COc1ccc(CCC(=O)Nc2ccc(Cl)c(S(=O)(=O)N3CCOCC3)c2)cc1OC`, the inhibition was -10.9% (inactive). The figure for `Cc1ccc2c(cnn2C(=O)CCC(=O)NC2CCCC2)c1` is 6.54% (inactive); for `Cc1ccc(CN2CCNC(=O)C2CC(=O)NCc2csc(C(C)C)n2)cc1` (configuration not stated) it is -0.36% (inactive); for `COc1ccc(NC2=CC(=S)NC(C)(C)C2)cc1` it is -18.1% (inactive).

For the compound `CCCOc1ccc(N2C(=O)CC(N(CCc3ccc(S(N)(=O)=O)cc3)C(C)=O)C2=O)cc1` (configuration not stated), the inhibition is 11.4% (inactive). In the case of `O=C(N/N=C/c1ccccc1O)/C(=C/c1ccccc1)CCO`, the inhibition was -2.95% (inactive).

As to `CSCCC1NC(=O)N(CC(=O)Nc2cccc(S(=O)(=O)N3CCCCCC3)c2)C1=O` (configuration not stated), the inhibition is -6.38% (inactive). For the compound `O=C(NCCC1CCCCN1S(=O)(=O)c1ccc(F)cc1)C(=O)NC1CC1` (configuration not stated), the inhibition is -3.06% (inactive). Next, `Cc1ccc(NC(=O)C(C)OC(=O)C2CC3CCCC(C2)C3=O)cc1S(=O)(=O)N1CCOCC1` (configuration not stated): -1.77% (inactive); `Cc1cc(NC(=O)CCC(=O)N(CC(=O)NC2CCCC2)c2ccc(F)cc2)no1`: -0.21% (inactive); `Cc1ccc(NC2=C(Cl)C(=O)OC2OC(=O)c2ccccc2C)cc1` (configuration not stated): 5.74% (inactive). As to `COc1ccc(C2CC(=O)NC(=O)C2)cc1`, the inhibition was -0.2% (inactive). With `CCCCn1c(N)c(N(CC(C)C)C(=O)CSc2ccc([N+](=O)[O-])cc2)c(=O)[nH]c1=O`, the inhibition was -11.5% (inactive). The figure for `CCCC/S(C)=N/S(=O)(=O)c1ccc(C)cc1` (configuration not stated) is -2.27% (inactive); for `COc1ccc(/C=C(/NC(=O)c2ccccc2)C(=O)Nc2cccc(C(=O)O)c2)cc1` it is -3.42% (inactive). Next, `COC(=O)c1ccc(COC(=O)CNC(=O)c2cccc(OC)c2)o1`: -10.2% (inactive).

The record behind these values is PubChem BioAssay AID493244 (The Scripps Research Institute Molecular Screening Center, 2011).
